Experimental data: PubChem BioAssay (EPA / NIEHS)
The source made the active and inactive calls. The calls were made as follows: active = hit-call score of the fitted dose curve at least 0.9, where 1 is the maximum; inactive = score below 0.9.

Assay: ATG_M_06_CIS: Attagene CIS-FACTORIAL HepG2 Assay for M06 Transcription Factor (Internal Marker) (AID 2282950)
Details: HepG2 Attagene CIS-FACTORIAL M06 internal marker reporter; actives raise or lower the signal
Description: ATG_CIS is a cell-based, multiplexed-readout assay that uses HepG2, a human liver cell line, with measurements taken at 24 hours after chemical dosing in a 24-well plate.ATG_M_06_CIS is one of 52 assay component(s) measured or calculated from the ATG_CIS assay. It is designed to make measurements of mRNA induction, a form of inducible reporter, as detected with fluorescence intensity signals by Reverse transcription polymerase chain reaction (RT-PCR) and Capillary electrophoresis technology.Data from the assay component ATG_M_06_CIS was analyzed into 1 assay endpoint. This assay endpoint, ATG_M_06_CIS, was analyzed with bidirectional fitting relative to DMSO as the negative control and baseline of activity. Using a type of inducible reporter, measures of mRNA for gain or loss-of-signal activity can be used to understand the background control at the transcription factor-level as they relate to the gene . Furthermore, this assay endpoint can be referred to as a secondary readout, because this assay has produced multiple assay endpoints where this one serves a background control function. To generalize the intended target to other relatable targets, this assay endpoint is annotated to the background measurement intended target family, where the subfamily is internal marker.
Human liver HepG2 cells are transiently transfected with multiple reporter transcription units (MRTUs) in 6-well plates using FuGene 6 reagent (Roche; 3 ml FuGene/1 mg DNA). The MRTU constructs are regulated by a cis-regulating element (promoter). […] A major difference between the CIS and TRANS system is that in CIS activities of endogenous TFs are measured, whereas the TRANS assay evaluates changes in activities of exogenous, chimeric NR-Gal4 proteins. […] At the end of 24 hour incubation, total RNA was isolated using TriZol reagent (Invitrogen). The isolated RNA is then reverse-transcribed using oligo(dT) primer and Mo-MLV reverse transcriptase (Invitrogen) with DNAse I (Ambion) treatment for 30 min. The one-tenth of the produced cDNA was amplified by PCR using Taq DNA polymerase (Invitrogen) and two reporter sequence-specific primers. The PCR products were fluorescently labeled by primer extension with 6-arboxyfluorescein (6-FAM) 5'-labeled reporter sequence-specific primer (2 min at 95 C, 20 s at 68 C and 10 min at 72 C) and these products were digested with 5U of HpaI (New England Biolabs) for 2h at 37 C. The fragments were purified using Qiaquick PCR columns (Qiagen), analyzed on an ABI 3130xL genetic analyzer (Applied Biosystems) with peak positions identified by using a set of X-rhodamine (ROX)-labeled MapMarker1000 molecular weight standards (BioVentures). The raw capillary electrophoresis data was processed using Attagraph software (Attagene).

outcome, inactive:
CC(C)=CCC/C(C)=C/CO, Cc1ccc(O)cc1, Fc1ccccc1[C@@H](F)COC1CCC(Nc2ncnc3[nH]ncc23)CC1 (stereo not given in full), Cc1ccc(N)cc1O, Nc1nc2ncc(CNc3ccc(C(=O)N[C@@H](CCC(=O)O)C(=O)O)cc3)nc2c(=O)[nH]1, COC(=O)c1ccccc1O, O=C(O)c1cc(N=Nc2ccc(S(=O)(=O)Nc3ccccn3)cc2)ccc1O, Cn1cnc([N+](=O)[O-])c1Sc1ncnc2nc[nH]c12, CC(C)(O)c1coc(S(=O)(=O)NC(=O)Nc2c3c(cc4c2CCC4)CCC3)c1, O=C1CCCCCN1, COc1cccc(-c2ccc(/C=C\CN3CCCCCC3)cc2Cl)c1, O=C(O)CC(O)C(=O)O (stereo not given), CCc1cc(SCc2sc(-c3ccc(C(F)(F)F)cc3)nc2CN2CCN(c3ccc(OC)cc3)CC2)ccc1OCC(=O)O, CCn1nc(Cc2ccccc2)cc1C1CCN(C[C@H]2C[C@H](N(C)[C@@H](C(=O)O)C(C)C)C[C@@H]2c2cccc(F)c2)CC1, CCOc1cccc(-n2cc(C(=O)N3CCN(c4cc(C(=O)O)c5ccccc5c4)CC3)nc2-c2ccc(C)cc2)c1, CC[C@H]1CC[C@H](NCc2cc3c(cc2OC)[C@H]2C[C@H]2C(=O)N3C)[C@H](c2ccccc2)N1, CC1(C)C(=O)N(Br)C(=O)N1Br, CC(C)=CCCC(C)CCO (stereo not given), CC(=O)OC[C@H]1O[C@@](COC(C)=O)(O[C@H]2O[C@H](COC(C)=O)[C@@H](OC(C)=O)[C@H](OC(C)=O)[C@H]2OC(C)=O)[C@@H](OC(C)=O)[C@@H]1OC(C)=O, C=CCCCCCCCCC(=O)O, C1N2CN3CN1CN(C2)C3, COc1ccc(-n2nc(C(F)F)cc2-c2ccc(S(C)=O)cc2)cc1 (stereo not given), CC(O)CN(CCN(CC(C)O)CC(C)O)CC(C)O (stereo not given), COC(=O)CC(=O)OC, CC/C(=C\C(=N/O)C(N)=O)C(C)[N+](=O)[O-] (stereo not given), CCCCC(CC)COC(=O)c1ccc(C(=O)OCC(CC)CCCC)cc1 (stereo not given), O=C(O)c1cccc(Oc2ccccc2)c1, O=C(OC[C@H]1O[C@@H](OC(=O)c2cc(O)c(O)c(OC(=O)c3cc(O)c(O)c(O)c3)c2)[C@H](OC(=O)c2cc(O)c(O)c(OC(=O)c3cc(O)c(O)c(O)c3)c2)[C@@H](OC(=O)c2cc(O)c(O)c(OC(=O)c3cc(O)c(O)c(O)c3)c2)[C@@H]1OC(=O)c1cc(O)c(O)c(OC(=O)c2cc(O)c(O)c(O)c2)c1)c1cc(O)c(O)c(OC(=O)c2cc(O)c(O)c(O)c2)c1, CCCCCCCCO, CCCC(=O)OCC, NC(=O)NO, CC(C)c1cccc(C(C)C)c1N1C(=O)c2ccc(O)cc2C1=O, Nc1ccc(Nc2ccccc2)cc1, Cc1c(-c2cccnc2)c2ccccc2n1CCCCC(=O)O, O=C(O)CCN(C1(C(=O)NO)CCCC1)S(=O)(=O)c1ccc(Oc2ccc(F)cc2)cc1, CCOCCOCCOCCO, O=C1OC(=O)C2C3C=CC(C3)C12 (stereo not given), CCOCCO, CCOC(=O)c1ccc(C2CCC(NC[C@H](O)COc3ccc(O)c(NS(C)(=O)=O)c3)CC2)cc1 (stereo not given in full), C[C@](N)(Cc1ccc(O)c(O)c1)C(=O)O
